# Laboratory results as given in PubChem BioAssay (NCI).
# Where “and” joins values, the source holds several entries; their conditions need not be identical. Equal entries are not always repeated. This is part of a sample that, as a whole, favours compounds with a hit. Of some 79,000 tested, about 15% had one in any assay. Values without a mark were called inactive. Calls of active or inactive are those of the source. Rule as the data show it: active = growth inhibition above about 70%; inactive = the rest.
# Legend:
# [1] = NCI Yeast Anticancer Drug Screen. Data for the rad50 strain (AID 155);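 also: 0% = growth of vehicle-only cultures of the same strain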; conditions: S. cerevisiae rad50 strain growth inhibition, active compounds read high; at 50.0 µM unless noted
# Method in brief: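 Cells are treated with compound, grown, and their growth is then scored against vehicle-only cultures of the same repair-deficient yeast strain.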
# [2] = NCI Yeast Anticancer Drug Screen. Data for the mec2-1 strain (AID 157); conditions: S. cerevisiae mec2-1 strain, active compounds read high; at 50.0 µM unless noted
# Method in brief: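 Vehicle-treated cultures served as reference for growth inhibition of compound-exposed mec2-1 yeast.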
# [3] = NCI Yeast Anticancer Drug Screen. Data for the sgs1 mgt1 strain (AID 161);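 also: 0% = growth of cultures given vehicle only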; conditions: S. cerevisiae sgs1 mgt1 strain, active compounds read high; at 50.0 µM unless noted
# Method in brief: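 Read-out: growth inhibition vs vehicle controls. Cells: mutant yeast strain deficient in DNA damage repair.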
# [4] = NCI Yeast Anticancer Drug Screen. Data for the cln2 rad14 strain (AID 165);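 also: 0% = growth equal to vehicle treated cultures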; conditions: S. cerevisiae cln2 rad14 strain, active compounds read high; at 50.0 µM unless noted
# Method in brief: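 Each compound was tested on cln2 rad14 yeast. Inhibition of growth was calculated against vehicle-exposed controls.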
# [5] = NCI Yeast Anticancer Drug Screen. Data for the bub3 strain (AID 167); conditions: S. cerevisiae bub3 mutant strain, active compounds read high; at 50.0 µM unless noted
# Method in brief: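 Part of a panel of yeast mutants defective in DNA damage repair or cell cycle regulation. Each strain is grown with compound, and inhibition is calculated relative to solvent-treated cultures.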
# [6] = NCI Yeast Anticancer Drug Screen. Data for the mlh1 rad18 strain (AID 175); conditions: S. cerevisiae mlh1 rad18 strain growth inhibition, active compounds read high; at 50.0 µM unless noted
# Method in brief: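 Vehicle-treated cultures served as the reference for growth inhibition in a yeast strain carrying DNA damage repair alterations exposed to each compound.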
SMILES,growth inhibition [1],growth inhibition [2],growth inhibition [3],growth inhibition [4],growth inhibition [5],growth inhibition [6]
C#CCOC(=O)Nc1ccccc1,21.6% and 1.85%,12.7% and -1.2%,-8.7% and -8.65%,-72.2% and -54.2%,-1.1% and -10.6%,5.55% and -0.8%
CC1(CCC(=O)O)C(=O)C(=O)CC2C1CCC1(C)C(O)CCC21 (stereo not drawn),-9.5%,-0.6%,-7.25%,0.15%,-4.1%,-17.4%
C=CCOC(=O)c1ccccc1,11.3%,6.5%,2.55%,11.4%,-9.55%,-16.6%
NN=C(c1ccc([N+](=O)[O-])cc1)c1ccc([N+](=O)[O-])cc1,-3.3%,0.55%,-25.6%,-9.65%,27%,-0.7%
CCO/C=C(\C)CC1([N+](=O)[O-])C(=O)c2ccccc2C1=O,7.95%,-4.75%,16.1%,-3.75%,11.5%,15.8%
COc1nc(NC2OC(COC(C)=O)C(OC(C)=O)C(OC(C)=O)C2OC(C)=O)c(N=CC=Nc2c(NC3OC(COC(C)=O)C(OC(C)=O)C(OC(C)=O)C3OC(C)=O)nc(OC)[nH]c2=O)c(=O)[nH]1 (stereo not drawn),-11.3%,-8.45%,-2.65%,-16.8%,-5.6%,-11.5%
Cc1ccc(NC(=O)c2ccc(OP(=O)(O)Nc3ccc(C)cc3)cc2)cc1,-22.6%,-21.8%,-8.05%,-3.15%,-5.2%,-4.1%
C/C(=N\NC(=S)Nc1nccs1)c1ccccn1,96.7% (active),97.8% (active),97.6% (active),90.5% (active),96% (active),98.4% (active)
Clc1ccc2[nH]c3c(c2c1)CCCC3,10.7%,0.45%,28.4%,1.6%,2.55%,28.8%
Cc1nn(C(=O)Cc2ccccc2)c2c1C(c1ccc(Cl)cc1)SC(N)=N2 (stereo not drawn),-30.1%,-31.5%,-29.1%,6.45%,-23.6%,-25.1%
COc1ccc(/C=C2\CNC/C(=C\c3ccc(OC)cc3)C2=O)cc1,34%,1.75%,55.2%,37.5%,15.3%,34.1%
CC1(C)CC([NH-])(C(=O)O)CC(C)(C)N1O.CC1(C)CC([NH-])(C(=O)O)CC(C)(C)N1O.[Zn+2],-1.45%,-17.1%,-2.25%,-41.9%,1.5%,-7.4%
CC(C)(C)OC(=O)NCC(=O)OC/C=C/c1ccccc1,-2.7%,1.3%,6.65%,-8.15%,-3.6%,6.1%
Cn1cnc([N+](=O)[O-])c1Sc1ncn[nH]1,-3.45% and 6%,3.3% and -1.85%,8.45% and 2.6%,0.35% and 24.6%,4% and 21.8%,-54.3% and 0.9%
C[N+]1(CCN[N+]2(C)CCCCC2)CCc2ccccc2C1 (stereo not drawn),-5.55%,-14.7%,-44.5%,-20.3%,-39.3%,-3.25%
CSc1nc(SC)c2ncn(C3CC(Oc4ccc(C)cc4)C(COc4ccc(C)cc4)O3)c2n1 (stereo not drawn),15.8%,-5.75%,17.1%,10.3%,8.45%,-18.2%
CC1CCC2(OC1)OC1CC3C4CCC5CC(O)CCC5(C)C4C(O)CC3(C)C1C2C (stereo not drawn),42.5%,5.65%,43%,36.8%,52.1%,24.1%
CCOC(=O)CNC(=O)SCc1ccccc1,-12.4%,-6.2%,-5.95%,-8.1%,-11.3%,1.45%
O=C(Nc1cccc(Cl)c1)Oc1c([N+](=O)[O-])cc(Cl)cc1[N+](=O)[O-],13.2%,6.75%,21.1%,-12%,0.15%,28.3%

SMILES,growth inhibition [1],growth inhibition [2],growth inhibition [3],growth inhibition [4],growth inhibition [5],growth inhibition [6]
CCc1cccc(CC)c1NC(=S)N/C=C(\C#N)S(=O)(=O)c1ccc(C)cc1,-4.8%,-10.6%,17.4%,-15.4%,-5.5%,-20.5%
C=CCC1(CN(C)C)CC/C(=C\c2ccc(Cl)cc2)C1=O (stereo not drawn),55.2%,23.6%,59.8%,42.2%,16.3%,52.5%
Cc1cc(Cl)ccc1NC(=O)CC/C(CC(=O)C(C)C)=N\NC(=O)C[n+]1ccccc1,-43.9%,3.45%,-20.4%,-15.2%,-30.6%,-32.8%
CC1CCCCN1P(c1ccccc1)N1CCCCC1C (stereo not drawn),28.5%,16.9%,18.5%,24.1%,35%,22.7%
C/C(=N\NS(=O)(=O)c1c(C)cc(C)cc1C)c1ccc[n+]([O-])n1,3.95%,0.2%,-8.4%,15.1%,-12.8%,-6.7%
CCNC(=O)CCCC(=O)OC,9.75%,4.55%,18.9%,14.6%,7.35%,2.2%
CCOC(=O)C(=CN1CCNC1=S)C(=O)OCC,-30.6%,-33.6%,-25.6%,-1.6%,-15.8%,-3.85%
CCNc1ncnc2c1nnn2CC,-5.55%,-12.2%,-15.8%,-7.75%,-27.4%,6.75%
Cc1ccc(S(=O)(=O)C2CC(=O)N(c3ccc(F)c(Cl)c3)C2=O)cc1 (stereo not drawn),-26.6%,4.55%,-7.6%,-19.2%,4.2%,-11.7%
CCCCOC(=O)COCC(=O)OC(C)C(=O)OCCCC (stereo not drawn),-20.9%,13.1%,6.55%,-22.1%,20%,4.1%
N#CC1CSCC1=O (stereo not drawn),-6.5%,-8.8%,-20.4%,-12.8%,9.9%,-1.9%
O=c1ccc2ccccc2cc1,14.3%,-18.6%,20.8%,-39.9%,8.15%,8.4%
O=C(Nc1ccc(Cl)c(Cl)c1)N(CCO)Cc1ccccc1,88.7% (active),97% (active),97.2% (active),90% (active),95.5% (active),94.4% (active)
Cc1cc([N+](=O)[O-])ccc1NC(=O)n1nnc2cc(Cl)ccc21,-5.55%,0.35%,-5.85%,1.1%,21%,6.9%
Cc1cc(C)nc(NS(=O)(=O)c2ccc(NC(=O)NC(F)(F)F)cc2)n1,-41%,-30.2%,-63%,15.8%,26.9%,-23.9%
O=C(NCc1ccccc1)c1n[nH][nH]c1=O,3.05%,5.8%,12.2%,-8.15%,-3.3%,20.6%
CCCNC(=O)NS(=O)(=O)c1ccc(Cl)cc1,-4.15% and -5.15%,0.2% and -0.4%,4.2% and 1.6%,15.6% and -26.4%,11.7% and 23.1%,38.3% and -7.15%
c1cc(-c2cnc(-c3ccc4c(c3)CCCO4)o2)ccn1,40.5%,29.9%,31.6%,17.9%,46.5%,44.1%
CCn1c2ccccc2c2ccccc21,27.2%,-6%,-10.2%,13.8%,-8.15%,17.4%
